The subject of the first assay is RET.
Regarding `O=c1cc(N2CCOCC2)nc2n(Cc3cccc(Cl)c3)ccn12` [GSK2296823], the dissociation constant (Kd) (commonly a measure of binding affinity in units of concentration) was greater than 10000 nM.

Compound `Cl.O=S(=O)(c1cccc(F)c1)c1ccc(Nc2ncnc3cc(Br)sc23)cc1Cl` [GSK306886] had a Kd greater than 10000 nM.

For `Nc1n[nH]c2nnc(-c3ccccc3)cc12` [SB-517389], the Kd is greater than 10000 nM.

`COc1cc2c(Nc3cccc(NC(=O)c4ccccc4)c3)ncnc2cc1OCCCN1CCOCC1` [GSK223810] gave a Kd of 110 nM.

For a further assay, the system named is RIPK2.
As to `CCc1nc(-c2cccc(N(C)S(=O)(=O)c3ccccc3)c2)c(-c2ccnc(Nc3ccc(N4CCN(C(C)=O)CC4)nc3)n2)s1` [GSK1645895], the Kd amounted to 130 nM.

Consider `Oc1ccc2ncnc(Nc3ccc(OCc4ccccc4)cc3)c2c1` [GI262866], for which the equilibrium dissociation constant (Kd) was 8.1 nM.

In the case of `O=C(Nc1ccccc1)Nc1ccc(Oc2ccc3nccn3n2)cc1`, the Kd is greater than 10000 nM.

For the compound `COc1cc2ncnc(Nc3ccc(OCc4ccccc4Br)c(Cl)c3)c2cc1OC.Cl` [GI261590], binding was characterised by a dissociation constant (Kd) of 410 nM.

The values above are taken from article PMC5540273 (PLoS ONE, 2017).
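Also: kd values determined as follow-up on hits from a single-replicate KINOMEscan panel screen.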
